Measurements as given in PubChem BioAssay AID1159580 (chemical genetic matrix, 2015).
Screen size: about 5,500 compounds; about 2,000 (36%) were called active. Roughly 18% stayed inconclusive and do not appear here. Some of the results follow. Values without a mark were called inactive. Rule as the data show it: active = normalized growth mostly below about 0.91 (no sharp cut-off); inconclusive = no clear call, values can overlap the other calls; inactive = mostly above about 0.92.

Test: chemical genetic growth profiling, strain panel (AID 1159580);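 also: tested at 20 µM; growth read once vehicle control cultures reached saturation at 30 °C; 1 = growth at the plate median or of vehicle wells; lower values mean less growth of the strain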
Conditions: growth OD

COc1c(N2CCNC(C)C2)c(F)cc2c(=O)c(C(=O)O)cn(C3CC3)c12 (configuration not stated)
normalized growth (S. cerevisiae deletion strains, locus YJR075W, strain HOC1, active compounds read low): 0.989
normalized growth (S. cerevisiae deletion strains, locus YKL009W, strain mrt4, active compounds read low): 1.02
normalized growth (S. cerevisiae deletion strains, locus YKL068W, active compounds read low): 0.997
normalized growth (S. cerevisiae deletion strains, locus YKL085W, strain MDH1 (second series), active compounds read low): 0.995
normalized growth (S. cerevisiae deletion strains, locus YKL085W, strain MDH1, active compounds read low): 0.995
normalized growth (S. cerevisiae deletion strains, locus YKL160W, strain elf1, active compounds read low): 0.975
normalized growth (S. cerevisiae deletion strains, locus YKL190W, strain CNB1, active compounds read low): 1.01
normalized growth (S. cerevisiae deletion strains, locus YKR001C, strain vps1, active compounds read low): 0.996
normalized growth (S. cerevisiae deletion strains, locus YKR026C, strain gcn3, active compounds read low): 0.987
normalized growth (S. cerevisiae deletion strains, locus YKR091W, strain srl3, active compounds read low): 0.98
normalized growth (S. cerevisiae deletion strains, locus YLL001W, strain dnm1, active compounds read low): 0.998
normalized growth (S. cerevisiae deletion strains, locus YLL026W, active compounds read low): 0.985
normalized growth (S. cerevisiae deletion strains, locus YLL041C, strain sdh2, active compounds read low): 0.988
normalized growth (S. cerevisiae deletion strains, locus YLR027C, strain aat2, active compounds read low): 0.99
normalized growth (S. cerevisiae deletion strains, locus YLR039C, strain RIC1, active compounds read low): 0.837
normalized growth (S. cerevisiae deletion strains, locus YLR058C, strain SHM2, active compounds read low): 1
normalized growth (S. cerevisiae deletion strains, locus YLR102C, strain apc9, active compounds read low): 0.988
normalized growth (S. cerevisiae deletion strains, locus YLR113W, strain HOG1, active compounds read low): 1.03
normalized growth (S. cerevisiae deletion strains, locus YLR221C, strain rsa3, active compounds read low): 0.975
normalized growth (S. cerevisiae deletion strains, locus YLR258W, strain gsy2, active compounds read low): 0.987
normalized growth (S. cerevisiae deletion strains, locus YLR262C, strain YPT6 (second series), active compounds read low): 0.915
normalized growth (S. cerevisiae deletion strains, locus YLR262C, strain YPT6, active compounds read low): 0.846
normalized growth (S. cerevisiae deletion strains, locus YLR268W, strain sec22, active compounds read low): 0.988
normalized growth (S. cerevisiae deletion strains, locus YLR320W, strain mms22, active compounds read low): 0.75 (active)
normalized growth (S. cerevisiae deletion strains, locus YLR330W, strain CHS5, active compounds read low): 1.01
normalized growth (S. cerevisiae deletion strains, locus YLR342W, strain FKS1 (second series), active compounds read low): 0.881
normalized growth (S. cerevisiae deletion strains, locus YLR342W, strain FKS1, active compounds read low): 0.972
normalized growth (S. cerevisiae deletion strains, locus YLR357W, strain rsc2, active compounds read low): 0.934
normalized growth (S. cerevisiae deletion strains, locus YLR370C, strain arc18, active compounds read low): 0.978
normalized growth (S. cerevisiae deletion strains, locus YLR371W, strain rom2, active compounds read low): 0.989
normalized growth (S. cerevisiae deletion strains, locus YLR384C, strain iki3, active compounds read low): 0.995
normalized growth (S. cerevisiae deletion strains, locus YLR418C, strain cdc73, active compounds read low): 0.973
normalized growth (S. cerevisiae deletion strains, locus YML016C, strain PPZ1, active compounds read low): 1.01
normalized growth (S. cerevisiae deletion strains, locus YML032C, strain rad52, active compounds read low): 0.492 (active)
normalized growth (S. cerevisiae deletion strains, locus YML120C, strain ndi1, active compounds read low): 0.984
normalized growth (S. cerevisiae deletion strains, locus YML124C, strain tub3, active compounds read low): 0.985
normalized growth (S. cerevisiae deletion strains, locus YMR058W, strain fet3, active compounds read low): 0.992
normalized growth (S. cerevisiae deletion strains, locus YMR078C, strain ctf18, active compounds read low): 0.974
normalized growth (S. cerevisiae deletion strains, locus YMR125W, strain sto1, active compounds read low): 0.928
normalized growth (S. cerevisiae deletion strains, locus YMR129W, active compounds read low): 0.974
normalized growth (S. cerevisiae deletion strains, locus YMR205C, strain PFK2, active compounds read low): 0.996
normalized growth (S. cerevisiae deletion strains, locus YMR223W, strain ubp8, active compounds read low): 0.999
normalized growth (S. cerevisiae deletion strains, locus YMR231W, strain pep5, active compounds read low): 0.993
normalized growth (S. cerevisiae deletion strains, locus YMR263W, strain SAP30, active compounds read low): 1.01
normalized growth (S. cerevisiae deletion strains, locus YMR307W, strain GAS1, active compounds read low): 0.845
normalized growth (S. cerevisiae deletion strains, locus YNL067W, strain RPL9B, active compounds read low): 1
normalized growth (S. cerevisiae deletion strains, locus YNL071W, strain lat1, active compounds read low): 0.985
normalized growth (S. cerevisiae deletion strains, locus YNL128W, strain TEP1, active compounds read low): 1.03
normalized growth (S. cerevisiae deletion strains, locus YNL153C, strain GIM3, active compounds read low): 1.01
normalized growth (S. cerevisiae deletion strains, locus YNL183C, strain NPR1, active compounds read low): 0.983
normalized growth (S. cerevisiae deletion strains, locus YNL209W, strain ssb2, active compounds read low): 0.986
normalized growth (S. cerevisiae deletion strains, locus YNL233W, strain BNI4, active compounds read low): 1.01
normalized growth (S. cerevisiae deletion strains, locus YNL248C, strain rpa49, active compounds read low): 0.917
normalized growth (S. cerevisiae deletion strains, locus YNL250W, strain rad50, active compounds read low): 0.868 (active)
normalized growth (S. cerevisiae deletion strains, locus YNL271C, strain bni1, active compounds read low): 1
normalized growth (S. cerevisiae deletion strains, locus YNL298W, strain CLA4, active compounds read low): 1.02
normalized growth (S. cerevisiae deletion strains, locus YNL307C, strain MCK1, active compounds read low): 1
normalized growth (S. cerevisiae deletion strains, locus YNL322C, strain KRE1 (second series), active compounds read low): 0.967
normalized growth (S. cerevisiae deletion strains, locus YNL322C, strain KRE1, active compounds read low): 1.01
normalized growth (S. cerevisiae deletion strains, locus YNR049C, strain mso1, active compounds read low): 0.963
normalized growth (S. cerevisiae deletion strains, locus YNR052C, strain pop2, active compounds read low): 1
normalized growth (S. cerevisiae deletion strains, locus YOL006C, strain TOP1, active compounds read low): 0.936
normalized growth (S. cerevisiae deletion strains, locus YOL012C, strain htz1): 0.555
normalized growth (S. cerevisiae deletion strains, locus YOL147C, strain pex11, active compounds read low): 1
normalized growth (S. cerevisiae deletion strains, locus YOR001W, strain rrp6, active compounds read low): 0.986
normalized growth (S. cerevisiae deletion strains, locus YOR061W, strain CKA2, active compounds read low): 1.01
normalized growth (S. cerevisiae deletion strains, locus YOR069W, strain VPS5, active compounds read low): 1.01
normalized growth (S. cerevisiae deletion strains, locus YOR070C, strain gyp1, active compounds read low): 0.994
normalized growth (S. cerevisiae deletion strains, locus YOR080W, strain dia2, active compounds read low): 0.97
normalized growth (S. cerevisiae deletion strains, locus YOR083W, strain WHI5, active compounds read low): 1
normalized growth (S. cerevisiae deletion strains, locus YOR106W, strain vam3, active compounds read low): 0.994
normalized growth (S. cerevisiae deletion strains, locus YOR136W, strain idh2, active compounds read low): 1
normalized growth (S. cerevisiae deletion strains, locus YOR144C, strain elg1, active compounds read low): 0.998
normalized growth (S. cerevisiae deletion strains, locus YOR184W, strain ser1, active compounds read low): 0.99
normalized growth (S. cerevisiae deletion strains, locus YOR231W, strain MKK1, active compounds read low): 1.01
normalized growth (S. cerevisiae deletion strains, locus YOR265W, strain rbl2, active compounds read low): 0.984
normalized growth (S. cerevisiae deletion strains, locus YOR270C, strain vph1, active compounds read low): 0.896
normalized growth (S. cerevisiae deletion strains, locus YOR290C, strain snf2, active compounds read low): 0.951
normalized growth (S. cerevisiae deletion strains, locus YOR316C, strain cot1, active compounds read low): 0.995
normalized growth (S. cerevisiae deletion strains, locus YPL051W, strain arl3, active compounds read low): 0.975
normalized growth (S. cerevisiae deletion strains, locus YPL055C, strain LGE1, active compounds read low): 0.992
normalized growth (S. cerevisiae deletion strains, locus YPL078C, strain atp4, active compounds read low): 0.99
normalized growth (S. cerevisiae deletion strains, locus YPL106C, strain sse1, active compounds read low): 0.946
normalized growth (S. cerevisiae deletion strains, locus YPL240C, strain hsp82, active compounds read low): 0.986
normalized growth (S. cerevisiae deletion strains, locus YPL241C, strain CIN2, active compounds read low): 1.01
normalized growth (S. cerevisiae deletion strains, locus YPL256C, strain CLN2, active compounds read low): 0.956
normalized growth (S. cerevisiae deletion strains, locus YPR119W, strain clb2, active compounds read low): 0.997
normalized growth (S. cerevisiae deletion strains, locus YPR141C, strain kar3, active compounds read low): 1
normalized growth (S. cerevisiae deletion strains, locus YPR163C, strain tif3, active compounds read low): 1
normalized growth (S. cerevisiae deletion strains, locus YPR167C, strain met16, active compounds read low): 0.996
normalized growth (S. cerevisiae deletion strains, strain wtn01, active compounds read low): 0.996
normalized growth (S. cerevisiae strains, strain wild type, active compounds read low): 1.01
